MEKK3 PB1 HTS – raises or lowers MEK5 binding to the human MEKK3 PB1 domain; bead-based flow cytometry, Alexa488-MEK5 binding to MEKK3; actives lie on both sides; 0 = blocked by unlabeled MEK5, 100 = vehicle; binding response (% of control), % at 10 µM; 1.4% of 290,000 active;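 active = binding response more than 3 SD above or below the average of its plate-row segment, actives on both sides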;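 note: Alexa488 bead fluorescence after subtracting the streptavidin-only scavenger bead signal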
GRK2 inh – blocks RNA aptamer binding to human GRK2. 0.59% of 330,000 active. P25098. bead flow cytometry, FAM-aptamer displacement from GRK2. inhibition of aptamer binding, % at 10 µM;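 active = inhibition of aptamer binding above 40%, roughly 3 SD of noise, on plates passing a quality check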;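 note: median bead fluorescence of bound FAM aptamer so fluorescent compounds give negative values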
Target sequence (P25098 whole entry, looked up): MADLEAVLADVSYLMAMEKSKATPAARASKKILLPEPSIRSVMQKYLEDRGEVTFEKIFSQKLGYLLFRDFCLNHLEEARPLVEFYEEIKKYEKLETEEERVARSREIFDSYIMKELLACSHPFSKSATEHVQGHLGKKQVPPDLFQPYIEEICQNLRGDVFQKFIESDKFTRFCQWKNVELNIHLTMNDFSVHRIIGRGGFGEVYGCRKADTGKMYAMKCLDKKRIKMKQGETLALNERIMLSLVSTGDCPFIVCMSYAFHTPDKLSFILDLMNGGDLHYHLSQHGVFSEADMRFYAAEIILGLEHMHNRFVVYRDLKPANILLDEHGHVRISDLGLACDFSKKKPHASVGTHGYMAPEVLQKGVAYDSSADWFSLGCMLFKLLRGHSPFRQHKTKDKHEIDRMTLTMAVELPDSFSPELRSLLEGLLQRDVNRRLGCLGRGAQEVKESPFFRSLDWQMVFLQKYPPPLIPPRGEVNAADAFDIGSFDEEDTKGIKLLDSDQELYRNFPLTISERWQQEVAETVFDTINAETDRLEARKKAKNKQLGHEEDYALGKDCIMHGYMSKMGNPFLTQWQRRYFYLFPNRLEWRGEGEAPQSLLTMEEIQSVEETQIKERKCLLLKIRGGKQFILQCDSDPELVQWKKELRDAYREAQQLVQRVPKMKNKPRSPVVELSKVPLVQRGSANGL
MEKK2mut PB1 HTS – signal of MEK5 binding to mutant human MEKK2 PB1 domain. 0.35% of 290,000 active. percent response, % at 10 µM. AID 1530. bead flow cytometry, Alexa488-MEK5 binding to MEKK2 mutant; in the data active = percent response above about 24%, passing the limit was not always enough
MEKK2 WT-MEK5 – raises or lowers MEK5 binding to wildtype human MEKK2 PB1 domain. AID 1531. binding response (% of control), % at 10 µM. 1.1% of 290,000 active. bead flow cytometry, Alexa488-MEK5 binding to MEKK2 WT; actives lie on both sides; in the data active = binding response below about 67% or above about 130%
MEKK2wt confirm – raises or lowers MEK5 binding to wildtype human MEKK2, retest; shares compounds with MEKK3 PB1 HTS; bead flow cytometry, Alexa488-MEK5 binding to MEKK2 WT; actives lie on both sides; binding response (% of control), % at 10 µM; 2.4% of 5,900 active; in the data active = binding response below about 16% or above about 210%; inactive = in between
MEKK2mut confirm – signal of MEK5 binding to mutant human MEKK2, retest; shares compounds with MEKK3 PB1 HTS; bead flow cytometry, Alexa488-MEK5 binding to MEKK2 mutant; percent response, % at 10 µM; 2% of 5,900 active; AID 1893; in the data active = percent response mostly above about 71%, no sharp cut-off; inactive = mostly below about 38%;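 note: higher means compound restores mutant binding toward wildtype level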
MEKK3 confirm – MEKK3-MEK5 PB1 inhibition, single concentration confirmation; shares compounds with MEKK3 PB1 HTS; bead flow cytometry, Alexa488-MEK5 binding to MEKK3; stronger effect = lower value; binding response (% of control), % at 10 µM; 1.8% of 5,900 active; AID 1894;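 active = binding response below 72% of control, or above a set upper limit, though filed actives all read lower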;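 note: 100% = DMSO only wells and 0% = binding blocked by excess unlabeled MEK5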
An asterisk follows results filed as active; · = no result given; [ ] = dose if it differs, or a comment. Shown are actives, neighbours in structure and some others; about 2.5% of the full set was active somewhere.

SMILES | MEKK3 PB1 HTS | GRK2 inh | MEKK2mut PB1 HTS | MEKK2 WT-MEK5 | MEKK2wt confirm | MEKK2mut confirm | MEKK3 confirm
COc1cc(/C=C/C(=O)NCCn2c(C)cc3ccccc32)cc(OC)c1OC | 115 | 3 | 11 | 98 | · | · | ·
COc1ccc(OCc2nc3c4cc(OC)c(OC)cc4nc(=S)n3[nH]2)cc1 | 128* | 6 | 1 | 106 | 105 | 4 | 105
CN(C)CCCN(C(=O)c1ccco1)c1nc2ccc(F)cc2s1 | 102 | 0 | 2 | 104 | · | · | ·
O=C(Nc1nc(-c2ccccc2)c(C(=O)c2ccccc2)s1)c1ccc(S(=O)(=O)N2CCCC2)cc1 | 135* | 0 | 0 | 102 | 100 | -9 | 101
CCOC(=O)Cc1nnc(Nc2ccc(C)cc2C)c2ccccc12 | 101 | 0 | 0 | 101 | · | · | ·
COc1ccc(NC(=O)c2c3c(nc4ccccc24)CCN(Cc2ccccc2)C3)c(OC)c1 | 75*[inhibitor] | 0 | -1 | 88 | 113 | 15 | 106
O=C(NC1CCCC1)C(c1ccncc1)N(C(=O)c1csnn1)c1ccccc1F (stereo not drawn) | 100 | 3 | 5 | 99 | · | · | ·
Cc1nn(C(C)C(=O)NCc2ccccc2)c(C)c1[N+](=O)[O-] (stereo not drawn) | 104 | 0 | 3 | 105 | · | · | ·
CC1(C)CC(=O)c2cnc(NCC3CCCO3)nc2C1 (stereo not drawn) | 101 | 1 | 3 | 100 | · | · | ·
CCOc1ccc(NC(=O)NC(C)CC)cc1 (stereo not drawn) | 97 | 0 | -4 | 95 | · | · | ·
CCN1CCN(Cc2ccc(NC(=O)c3ccc(C)c(NC(=O)c4csc(-c5ccncc5)n4)c3)cc2C(F)(F)F)CC1 | 101 | 0 | 9 | 141* | 172 | 38 | 104
CCOC(=O)c1c(-c2ccc(OC)cc2)csc1/N=C/C1C(=O)CCCC1=O | 100 | 3 | -5 | 95 | · | · | ·
C#CCOCCOCCOCCNc1nc(N2CCN(C(=O)[C@H](Cc3cc4ccccc4[nH]3)n3cc([C@@H](N)C(C)CC)nn3)CC2)nc(N2CCN(C(=O)[C@H](Cc3cc4ccccc4[nH]3)n3cc([C@@H](N)CC(C)C)nn3)CC2)n1 (stereo partly drawn) | 99 | 0 | 13 | 205* | 249* | 76* | 109
CCOc1ccc(C(=O)NNC2CC(=O)N(CCc3ccccc3)C2=O)cc1OC (stereo not drawn) | 0.0*[inhibitor] | 0 | -5 | 0.0*[inhibitor] | 102 | 0 | 104
Cc1cccc(/C=N/N(CCO)C2=NS(=O)(=O)c3ccccc32)c1 | 138* | 2 | 1 | 117 | 107 | 11 | 103
COc1ccccc1C(CCNCc1ccc(N(C)C)cc1)c1ccc(OC(C)C)cc1 (stereo not drawn) | 117 | 0 | 61* | 229* | 160 | 30 | 107
CNC(=S)NCc1ccc(OC)cc1 | 55*[inhibitor] | 3 | -1 | 94 | 104 | -1 | 101
CC1CCCCN1C(=O)C(=O)c1cn(CC(=O)N2CCCC2)c2ccccc12 (stereo not drawn) | 1.0*[inhibitor] | 0 | -15 | -3.0*[inhibitor] | 103 | 2 | 103
CCOC(=O)C1CCN(S(=O)(=O)c2ccc(-n3cnnn3)c(C)c2)CC1 | 79*[inhibitor] | 4 | -11 | 86 | 101 | -3 | 102
Cc1cccc(NC(=O)CCN2CCN(C)CC2)c1 | 106 | 0 | 2 | 105 | · | · | ·
CCN1CCN(c2nc(-c3ccccc3)nc3ccccc23)CC1 | 142* | 0 | 1 | 116 | 118 | 15 | 104
O=[N+]([O-])c1ccccc1NCCNS(=O)(=O)c1ccc(Cl)cc1 | 105 | 3 | 1 | 101 | · | · | ·
COC(=O)C(Cc1ccccc1)NC(=O)C12CC3CC(CC(C3)C1)C2 (stereo not drawn) | 134* | 2 | 0 | 106 | 105 | 7 | 104
COc1ccc(NC(=O)C(=O)N/N=C/c2cc(C)n(-c3cccc(Cl)c3Cl)c2C)c(OC)c1 | 92 | 0 | -4 | 93 | · | · | ·
COc1cc(NC(=S)Nc2ccc(OC(F)F)cc2)cc(OC)c1 | 105 | 2 | 13 | 100 | · | · | ·
CCOC(=O)N1CCC(NC(=O)c2cc(C(=O)Nc3ccc(OC)c(OC)c3)ccc2CO)CC1 | 103 | 0 | 11 | 106 | · | · | ·
N#Cc1c(Nc2ccccc2)c(/C=N/N=C/c2ccccc2)c[nH]c1=O | 138* | 0 | 0 | 104 | 100 | 3 | 105
COc1ccc(CC(=O)N(Cc2ccccc2)C(C)C)cc1 | 104 | 2 | 18 | 108 | · | · | ·

Screening results: PubChem BioAssay, NMMLSC
